From PubChem BioAssay
TDP1 cell CPT – qHTS for Inhibitors of human tyrosyl-DNA phosphodiesterase 1 (TDP1): qHTS in cells in presence of CPT; 420,000 compounds, 12% hits; chicken DT40 Tdp1-/-;hTDP1 cells + 20 nM CPT, ATP luminescence, 48 h; Potency, µM (titrated, usually from 46.2 µM), for inactives: at the top dose activity change, negative = growth inhibition, usual class: inhibitors; also: potency is read from the fitted curve at half-maximal effect; nearly all actives have a fitted effect of over 55% in size
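Chicken DT40 Tdp1-/- cells complemented with human TDP1, 400 cells/well, exposed to compounds plus 20 nM camptothecin for at least 48 h at 37 C; viability read as ATP content by CellTiter-Glo luminescence.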
TDP1 cell noCPT – qHTS for Inhibitors of human tyrosyl-DNA phosphodiesterase 1 (TDP1): qHTS in cells in absence of CPT. DT40 Tdp1-/- hTDP1 cells, no CPT, ATP luminescence, 48 h. Potency, µM (highest dose often 46.2 µM), without a hit: at the highest dose activity change, negative = growth inhibition, actives largely listed as inhibitors. 420,000 compounds, 15% hits; also: potency is read from the fitted curve at half-maximal effect; nearly all actives have a fitted effect of over 55% in size
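No-CPT arm: Tdp1-/-;hTDP1 DT40 cells (400/well) plus compounds, incubated ≥48 hr at 37 °C. Readout CellTiter-Glo luminescence.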
HT1080NT lethal – qHTS for induction of synthetic lethality in tumor cells producing 2HG: qHTS for the HT-1080-NT fibrosarcoma cell line; HT-1080-NT fibrosarcoma viability, CellTiter-Glo ATP luminescence, 48 h; Potency, µM (series often up to 46.1 µM), without a hit: at the top dose activity, negative = less viability, hits mostly cytotoxic; 360,000 compounds, 1.6% hits; AID 686970, 2013;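 also: NT is the 2HG producing partner of a matched IDH1 knockdown line; potency is read from the fitted curve at half-maximal effect; 0% = DMSO-treated cells and -100% = media-only wells without cells; nearly all actives have a fitted effect of over 55% in size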
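HT-1080-NT; 750 cells/well; 5% FBS RPMI; 48 h compound, 37 degrees C; CellTiter-Glo luminescence; curve fitting and curve-class assignment.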
HT1080 IDH1KD tx – qHTS for induction of synthetic lethality in tumor cells producing 2HG: qHTS for the HT-1080-IDH1KD cell line. HT-1080 IDH1 knockdown viability, ATP luminescence, 48 h. Potency, µM (series often up to 46.1 µM), for the others: at the highest dose activity, negative = toxicity, usual class: cytotoxic. 360,000 compounds, 2% hits;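 also: potency is read from the fitted curve at half-maximal effect; 0% = DMSO wells and -100% = cell-free medium wells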
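Cytotoxicity counter-line: IDH1KD HT-1080, 48 h, CellTiter-Glo. Curves classed by r2, magnitude and activity.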
12-LOX inh – Primary qHTS assay for inhibitors of human arachidonate 12S-lipoxygenase (ALOX12): Round 2 | Polyunsaturated fatty acid lipoxygenase ALOX12 (Homo sapiens), P18054 | purified 12hLO, xylenol orange hydroperoxide absorbance | Potency, µM (top dose mostly 108 µM), for inactives: at the highest dose activity change, negative = inhibition, hits mostly inhibitors | 580,000 compounds, 1.1% hits | AID 1671190, 2021; also: potency is read from the fitted curve at half-maximal effect
Target sequence (P18054 whole entry, looked up): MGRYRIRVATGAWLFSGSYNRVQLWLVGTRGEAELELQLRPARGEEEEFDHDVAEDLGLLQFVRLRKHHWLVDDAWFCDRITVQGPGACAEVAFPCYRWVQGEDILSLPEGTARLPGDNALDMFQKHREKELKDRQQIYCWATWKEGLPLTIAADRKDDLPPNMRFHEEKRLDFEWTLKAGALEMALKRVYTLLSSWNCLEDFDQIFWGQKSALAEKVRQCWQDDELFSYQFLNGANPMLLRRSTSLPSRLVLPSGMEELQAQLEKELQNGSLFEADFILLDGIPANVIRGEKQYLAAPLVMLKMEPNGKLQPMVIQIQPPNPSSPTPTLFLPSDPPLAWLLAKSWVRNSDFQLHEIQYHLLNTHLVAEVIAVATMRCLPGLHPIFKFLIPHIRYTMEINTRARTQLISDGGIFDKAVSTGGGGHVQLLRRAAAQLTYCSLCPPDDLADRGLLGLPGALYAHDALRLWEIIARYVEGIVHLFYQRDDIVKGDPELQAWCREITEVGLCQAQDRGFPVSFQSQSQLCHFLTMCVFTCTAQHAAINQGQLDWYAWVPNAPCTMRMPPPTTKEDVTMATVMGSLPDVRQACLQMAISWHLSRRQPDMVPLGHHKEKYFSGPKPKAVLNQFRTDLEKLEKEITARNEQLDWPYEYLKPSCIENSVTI
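Purified human 12hLO at 150 nM in 25 mM Hepes, 0.01% Triton X-100, pH 7.0, preincubated 15 min at room temperature with compound. Reaction started with 40 uM arachidonic acid, 30 min at room temperature. Hydroperoxide measured by Fe-xylenol orange, 573/405 nm absorbance ratio.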
IL1B secr inh – qHTS for Inhibitors of Inflammasome Signaling: IL-1-beta AlphaLISA Primary Screen; activity change, % at 57.5 µM; AID 743279, 2014; THP-1 LPS/ATP IL-1B secretion, AlphaLISA, 16 h; stronger effect = lower value; 360,000 compounds, 4.7% hits; in the data active = activity change below about -50%; inconclusive = mostly about -30% to -49%
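Secreted IL-1B measured by AlphaLISA bead assay after 16 h compound exposure of THP-1 cells; compounds (final up to 57.5 uM) added 1 h before LPS (250 ng/mL) and ATP (1.25 mM) stimulation; lower signal means less secretion.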
The depositor's hits bear a star; i = inactive; ? = inconclusive; . = not tested or not shown; [ ] = another dose, or the depositor's remark. The full list was thinned out, with hits kept by preference. Unless noted, calls follow the shape of the dose curve; as a rule, active = well fitted curve in the direction sought with a large enough effect; inconclusive = small, poorly fitted or top-dose-only effect, or another doubt; inactive = no such curve, though single readings can be large; an effect the other way counts as inactive or inconclusive. Unless noted, % is scaled to controls: 0 for no effect and ±100 for the full control effect.

SMILES	TDP1 cell CPT	TDP1 cell noCPT	HT1080NT lethal	HT1080 IDH1KD tx	12-LOX inh	IL1B secr inh
CC(C)[C@H](NC(=O)c1ccccc1)C(=O)OCC(=O)/C=C1/N(C)c2ccccc2C1(C)C	10µM*	8.2µM*	-6%	-16%	-3%	17
Cn1c(=O)c2c(nc(N3CCOCC3)n2CCSc2ncccn2)n(C)c1=O	21µM*	23µM*	11%	4%	23%	9
COc1cc(/C=N/O)c(Br)c(Br)c1OCc1ccccc1Cl	.	.	.	.	-10%	.
N=C1SCC(=O)N1c1ncc(Cc2cccc(Cl)c2)s1	?	?	-22%	-22%	2%	-103*
CCCCOC(=O)c1ccc(Nc2nnc(-n3nc(C)cc3C)c3ccccc23)cc1	?	?	.	.	-17%	.
CC(C)(C)C(=O)N1CCN(C(c2ccccc2)c2ccccc2)CC1	?	18µM*	15%	12%	.	-15
COc1cccc(-c2nc(CS(=O)(=O)CC(=O)NCCN3CCOCC3)c(C)o2)c1	8%	-19%	-1%	-5%	-6%	-2
CNC(=O)N(O)C1N(/N=C/c2ccccc2O)C(=S)SC1(C)C (stereo not given)	5.2µM*	2.1µM*	0%	7%	-3%	22
Cc1cccc(OCC(=O)Nc2cccc(C(=O)OCc3cc(=O)n4nc(C(C)C)sc4n3)c2)c1	?	12µM*	.	.	-27%	.
Cc1cccn2c(=O)c(C=C(C#N)C#N)c(N3CCN(c4cccc(Cl)c4)CC3)nc12	-20%	?	8%	9%	-14%	-75*
O=c1c2ccccc2ncn1-c1ccc([N+](=O)[O-])cc1[N+](=O)[O-]	16µM*	18µM*	-8%	5%	-4%	-64*
COc1ccc(-c2cc(N3CCN(C(=O)c4c[nH]c5ccccc45)CC3)n[nH]2)cc1	.	.	.	.	26%	.
NC(=O)c1ccsc1NC(=O)CSc1n[nH]c(N)n1	6%	3%	-6%	-1%	4%	3
COC(=O)c1sc(NC(=O)[C@@H](NC(=O)c2ccc(F)cc2)C(C)C)nc1C	.	.	.	.	-1%	.
N#CC(c1ccc(Cl)cc1)c1ccc2c(C(F)(F)F)cc(C(F)(F)F)nc2n1 (stereo not given)	0.65µM*	0.58µM*	10µM*	15µM*	29%	-105*
O=C(CCCCCn1c(=O)[nH]c2ccccc2c1=O)N1CCN(Cc2ccc3c(c2)OCO3)CC1	13µM*	?	-9%	-8%	0%	-28
COc1ccccc1Nc1nn2c(=O)c3ccc(C(=O)N4CCCCC4)cc3nc2s1	13µM*	16µM*	0%	9%	-24%	-20
NC(=O)CC(c1ccccc1)c1ccc2c(c1)OCO2 (stereo not given)	-1%	6%	13%	5%	14%	-5
CC(=O)Nc1cccc2ccc(O)cc12	-1%	-8%	5%	6%	?	-10
CC(=O)OC[C@H]1O[C@@](COC(C)=O)(O[C@H]2O[C@H](COC(C)=O)[C@@H](OC(C)=O)[C@H](OC(C)=O)[C@H]2OC(C)=O)[C@@H](OC(C)=O)[C@@H]1OC(C)=O	4%	-6%	.	.	.	.
C/C(=N\Nc1ccc(C(=O)O)cc1)c1ccc2c(c1)Nc1ccccc1S2	?	?	-19%	?	?	0
O=C(c1cnc(Cc2c[nH]c3ccccc23)c(I)c1)N1CCOCC1	.	.	.	.	20µM*	.
CC(OC(=O)c1cccs1)C(=O)Nc1nc(-c2ccccc2)cs1 (stereo not given)	?	?	20%	-5%	-21%	2
COc1cccc(OC)c1C(=O)NC(=S)Nc1ccc2c(c1)OCCO2	-2%	?	-4%	-2%	?	-14
CC(C)NC(=O)N1CC2(CCN(C(=O)c3cc(C(F)(F)F)cc(C(F)(F)F)c3)CC2)C1	2%	-11%	.	.	1%[57.4 µM]	.
SMILES	TDP1 cell CPT	TDP1 cell noCPT	HT1080NT lethal	HT1080 IDH1KD tx	12-LOX inh	IL1B secr inh
CC12CCC(C/C1=N/O)C2(C)C (stereo not given)	0%	1%	3%	4%	28%	-7
CCCNC(=O)c1ccc(N2CCC3(CC2)CC(c2ccccc2)=NO3)c(N)c1	?	?	-11%	-1%	-2%	0
c1ccc(-c2nc3ccccn3c2NC2CCCC2)nc1	?	16µM*	?	?	0%	11
COc1cc(Cl)ccc1OC1(C)CCN(Cc2cccc(OC)c2OC)C1 (stereo not given)	13µM*	16µM*	?	?	-7%	-3
CCC/C(=C1/c2ccccc2C(=O)N1c1ccccc1)c1c(C)noc1C	.	.	.	.	1%	.
CC1(C)Cc2c(cnn2-c2ccccc2)-c2c1c1ccccc1n2CC(O)CCl (stereo not given)	?	?	18µM*	21µM*	0%	21
CS(=O)(=O)Nc1ccc(S(=O)(=O)N2CCCC2)cc1	13%	-2%	8%	9%	-2%	27
Nc1cccnc1S(=O)(=O)c1cccc(C(F)(F)F)c1	?	?	-3%	-6%	-5%	-15
C[C@H](c1ccccc1)N1C[C@@H](COCc2ccccc2)Oc2cc(N3CCC[C@H]3CO)ccc2S1(=O)=O	?	18µM*	?	?	?	-14
COc1ccc(S(=O)(=O)N(C)C[C@H]2Oc3ccc(NC(=O)Nc4ccccc4)cc3C(=O)N([C@H](C)CO)C[C@@H]2C)cc1	?	?	-10%	0%	-12%	-30
O=C(N/N=C/c1ccccn1)c1sc2ccccc2c1Cl	16µM*	13µM*	-12%	?	i	202
Oc1ccc(-c2cnc(-c3ccc(O)cc3)nc2)cc1	3%	?	?	0.21µM*	-31%	-19
Cc1ccc(NC(=O)CSc2ccc3c(c2)OCCO3)c(O)c1	18µM*	?	8%	-4%	0%	0
COc1ccc(Cc2nc3ccc(C(=O)NC(C)Cc4ncccc4C)cc3o2)cc1OC (stereo not given)	18µM*	?	2%	1%	5%	-8
